Laboratory results taken from PubChem BioAssay (NCATS).
Inconclusive results are not listed. Activity calls are given as the source filed them. Unless noted, calls come from the whole dose curve; as a rule, active = well fitted curve in the direction sought with a large enough effect; inconclusive = small, poorly fitted or top-dose-only effect, or another doubt; inactive = no such curve, though single readings can be large; an effect the other way counts as inactive or inconclusive.

Assays:
[1] = biological target: DNA repair nuclease/redox regulator APEX1 (Homo sapiens) (UniProt P27695); assay: qHTS Validation Assay for Inhibitors of the Human Apurinic/apyrimidinic Endonuclease 1 (APE1) (AID 1705;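 note: TAMRA fluorescence gain over two minutes as APE1 cuts a quenched THF abasic duplex; % is set by controls: 0 for no effect and ±100 for the full control effect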)
Chain of DNA repair nuclease/redox regulator APEX1 (Homo sapiens) (P27695 whole entry, looked up): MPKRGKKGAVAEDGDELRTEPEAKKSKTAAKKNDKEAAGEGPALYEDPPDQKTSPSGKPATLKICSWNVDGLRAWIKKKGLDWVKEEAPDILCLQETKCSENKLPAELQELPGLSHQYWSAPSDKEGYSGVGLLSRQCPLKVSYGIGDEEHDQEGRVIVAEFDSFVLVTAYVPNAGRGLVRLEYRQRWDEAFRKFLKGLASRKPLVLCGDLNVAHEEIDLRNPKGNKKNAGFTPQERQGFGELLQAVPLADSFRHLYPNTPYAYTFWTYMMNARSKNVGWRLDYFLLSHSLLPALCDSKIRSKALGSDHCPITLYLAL
Procedure, shortened: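 Substrate: 50 nM final fluorophore/quencher THF-abasic duplex. Enzyme preincubated with compounds 15 min, RT. Progress derived from fluorescence difference, third minus first kinetic read.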

[2] = biological target: Endonuclease 4 (Escherichia coli (strain K12)) (UniProt P0A6C1); assay: Counterscreen for APE1 Inhibitors: qHTS Validation Assay for Inhibitors of Endonuclease IV (AID 1708); note: % is set by controls: 0 for no effect and ±100 for the full control effect
Procedure, shortened: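 E. coli EndoIV at 2 nM final, preincubated 15 min at room temperature with compound, then 50 nM TAMRA/BHQ-2 THF abasic-site duplex added. Buffer: 50 mM Tris-HCl pH 7.5, 50 mM NaCl, 2 mM MgCl2, 1 mM DTT, 0.01% Tween-20. Kinetic fluorescence increase, third minus first read.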

[3] = qHTS for differential inhibitors of proliferation of Plasmodium falciparum line 7G8 (AID 1815);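 note: parasite growth measured after three days of incubation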; note: potency is the fitted concentration of half-maximal effect;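 for activity change, negative = inhibition: plate controls were vehicle wells for no effect and reference inhibitor wells for full effect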
[4] = qHTS for differential inhibitors of proliferation of Plasmodium falciparum line GB4 (AID 1816); conditions: Potency: Plasmodium falciparum GB4 proliferation inhibition;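 note: parasite growth measured after 72 h incubation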; note: potency is the fitted concentration of half-maximal effect;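 for activity change, negative = inhibition: 0% = vehicle DMSO and -100% = reference inhibitor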
[5] = qHTS for differential inhibitors of proliferation of Plasmodium falciparum line 3D7 (AID 1876); note: potency is the fitted concentration of half-maximal effect
[6] = qHTS for differential inhibitors of proliferation of Plasmodium falciparum line D10 (AID 1877);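 note: parasites grown with compound for 72 h before DNA staining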; note: potency is the fitted concentration of half-maximal effect;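 for activity change, negative = inhibition: plate controls were vehicle wells for no effect and reference inhibitor wells for full effect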
[7] = qHTS for differential inhibitors of proliferation of Plasmodium falciparum line Dd2 (AID 1882); conditions: Potency: Plasmodium falciparum Dd2 proliferation inhibition; note: nearly all actives have a fitted effect of over 65% in size; note: potency is the fitted concentration of half-maximal effect;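 for activity change, negative = inhibition: plate controls were DMSO vehicle for no effect and 0.29 µM artemisinin for full effect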
Procedure, shortened: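 Dd2-infected erythrocytes (0.3% parasitemia, 2.5% hematocrit final) incubated with compound 72 h at 37 C, 5% CO2; lysed with saponin/Triton buffer containing SYBR Green I, incubated overnight in the dark, then read by fluorescence (485/535 nm). Normalized to 0.29 uM artemisinin and DMSO.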

[8] = qHTS Assay for Lipid Storage Modulators (AID 1519; calls by dose curve; for activity change, negative = inhibition: % is set by controls: 0 for no effect and ±100 for the full control effect); conditions: Drosophila S3 cells, BODIPY lipid droplet/cell ratio, laser cytometry, cells loaded with oleic acid
Procedure, shortened: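 Cells seeded at 5,000 per well were treated with compounds over a concentration series and loaded with oleic acid (400 uM, as added). Lipid droplet fluorescence (488 nm excitation, 500-530 nm channel) was read by laser-scanning cytometry and normalized to 20 uM Triacsin C.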

[9] = Counterscreen for APE1 Inhibitors: Fluorescent Dye Displacement Validation Assay (AID 1707);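 note: plate controls were ThO with dsDNA and no compound for no effect and ThO without dsDNA for full effect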
Procedure, shortened: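 Compounds are scored by their ability to displace Thiazole Orange (250 nM) from a 50 nM TAMRA-tagged duplex bearing a tetrahydrofuran abasic site. Buffer is 50 mM Tris-HCl pH7.5, 50mM NaCl, 2 mM MgCl2, 0.01% Tween-20.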

[10] = measured here: cell count channel max response
[11] = measured here: lipid channel max response

Cn1c(=O)c2[nH]cnc2n(C)c1=O
inactive: Potency [1] | Potency [2] | Potency [3] | Potency [4] | Potency [5] | Potency [6] | Potency [7]

COc1ccccc1N1CCN(CC(O)COc2cccc3ccccc23)CC1 (stereo not given)
inactive: activity change, negative = inhibition ([8]; at 57.5 µM (top of the series)) 0.0402% | Potency [1]
active: Potency [3] 11.2 µM | Potency [4] 14.1 µM
-17.8%: max response [8, 10]
-14.9%: max response [8, 11]

COc1ccc(CCN(C)CCCC(C#N)(c2ccc(OC)c(OC)c2)C(C)C)cc1OC (stereo not given)
inactive: Potency [1] | Potency [9]

CC(C)Cc1ccc(C(C)C(=O)O)cc1 (stereo not given)
inactive: Potency [1] | Potency [9] | Potency [4] | Potency [5] | Potency [6] | Potency [7]

O=c1c(-c2ccc(O)cc2)coc2cc(O)cc(O)c12
9.16%: max response [8, 11]
inactive: activity change, negative = inhibition ([8]; at 57.5 µM (top of the series)) -6.97% | Potency [1] | Potency [9] | Potency [2] | Potency [6] | Potency [7]
15.5%: max response [8, 10]

CC[N+](CC)(CC)CCOc1cccc(OCC[N+](CC)(CC)CC)c1OCC[N+](CC)(CC)CC
inactive: Potency [1] | Potency [9] | Potency [3] | Potency [4] | Potency [5] | Potency [6] | Potency [7]

OCCN(CCO)c1nc(N2CCCCC2)c2nc(N(CCO)CCO)nc(N3CCCCC3)c2n1
-17.7%: max response [8, 11]
-18.6%: max response [8, 10]
active: Potency [3] 2 µM | Potency [4] 2.82 µM | Potency [5] 3.98 µM | Potency [6] 7.94 µM | Potency [7] 6.31 µM
inactive: activity change, negative = inhibition ([8]; at 25.7 µM (top of the series)) -0.0376% | Potency [2]
